Assay outcomes from PubChem.
In the library only some 4.2% were active in any assay of this set; here they are far more common.
AHR act: activates the human aryl hydrocarbon receptor | P35869 | AID 2796 | 320,000 compounds, 2.5% hits | AHR-responsive luciferase reporter cells, luminescence | activation, % at 5 µM; in the data active means activation above about 47%
Wnt act: Wnt/beta-catenin pathway activation; activation, % at 9.35 µM; Wnt/beta-catenin reporter cell assay, activator, plate reader; 300,000 compounds, 1.2% hits; in the data active means activation above about 30%, passing the limit was not always enough
MITF TRPM1 HTS: activators of MITF-driven TRPM1 promoter activity in SK-MEL-5 cells | activation, % at 12.5 µM | 300,000 compounds, 0.75% hits | SK-MEL-5 TRPM1-promoter luciferase, 24 h; % of positive control, neutral wells = 0;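 active means mean activation of at least 80% with every replicate also reaching 80%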
GAA850 FXN act: activators of GAA850 frataxin (FXN) promoter; HEK293 lucGAA850 FXN promoter luciferase reporter, 24 h; percent of 10 µM SAHA response; activation, % at 6 µM; 360,000 compounds, 0.56% hits; AID 540364;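 active means activation above the average of all compounds screened plus 3 SD, cutoff fixed separately per campaign, cut at about 7.5% in these data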
esBAF inh: SWI/SNF esBAF complex inhibition; mouse ES cells, Bmi1-luciferase knock-in reporter, 24 h; 100% = twice the neutral-well signal; reporter increase, % at 12.5 µM; 350,000 compounds, 2% hits; in the data active means activation above about 40%;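 further: a rise in the Bmi1 reporter signal indicates esBAF inhibition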
GAA30 counter: counter-screen for GAA850 frataxin promoter activators: GAA30 promoter activation. HEK293 lucGAA30 FXN promoter luciferase, 24 h; DMSO = 0%, 5 µM ipriflavone = 100%. shares compounds with GAA850 FXN act. 1,900 compounds, 66% hits. activation, % at 6 µM;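 active means mean activation above the mean of solvent-only control wells plus 3 SD, cut at about 22% in these data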;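 further: counterscreen of GAA850 promoter hits where activity marks nonselective or luminescence artifacts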
GAA850 confirm: GAA850 FXN promoter activation confirmation; shares compounds with GAA850 FXN act; HEK293 lucGAA850 FXN promoter luciferase reporter, 24 h; 100% = activation by SAHA; activation, % at 6 µM; 1,900 compounds, 86% hits; AID 588351;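 active means mean activation above a set limit taken from the primary screen, cut at about 8% in these data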
Ring1 derepress: esBAF inhibition confirmed by Ring1 de-repression; shares compounds with esBAF inh; mouse ESC E14, Ring1 mRNA RT-qPCR fold change; fold change at 33 µM; 550 tested, under 10 active; AID 743176;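 active means Ring1 gene expression raised more than 2-fold over untreated cells in both replicates at either tested dose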;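 further: Ring1 transcript normalised to actin housekeeping signal by TaqMan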
Fgf4 repress: confirmation of esBAF inhibitors: Fgf4 repression in mouse ESCs; shares compounds with esBAF inh; mouse ESC E14, Fgf4 mRNA qPCR fold change; active compounds read low; Fgf4 expression fold change at 33 µM; 550 compounds, 4% hits; AID 743177;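 active means Fgf4 expression under 0.8 fold of control in both repeat measurements at one or both tested doses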;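 further: Fgf4 transcript normalised to actin in duplex TaqMan qPCR; cells exposed to compound for 24 h before lysis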
Bmi1 derepress: confirmation of esBAF inhibitors: Bmi1 de-repression in mouse ESCs; fold change at 33 µM; AID 743180; mouse ESE14 ES cells, Bmi1 mRNA qPCR fold; active compounds read high; shares compounds with esBAF inh; 550 tested, under 10 active;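 active means Bmi1 expression fold change above 6 at either tested concentration, seen in replicate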;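 further: higher fold means more Bmi1 de-repression and stronger esBAF inhibition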
A549 tox SP: A549 cell cytotoxicity; shares compounds with esBAF inh; plate reader; cell viability change % (negative = cytotoxic), % at 25 µM, hits read low; 550 tested, under 10 active; call rule not given here
HepG2 tox SP: kills or reduces viability of HepG2 cells. shares compounds with esBAF inh. HepG2 cytotoxicity, plate reader; active compounds read low. activity change, negative = inhibition, % at 25 µM. 550 compounds, 4% hits; in the data active means activity change below about -50%
HEK293 cytotox SP: cytotoxicity in HEK293 cells. shares compounds with esBAF inh. plate reader. activity change, negative = inhibition, % at 25 µM, hits read low. 550 compounds, 3% hits; in the data active means activity change below about -38%, passing the limit was not always enough
Large screens that a line does not name were inactive (follow-up assays come after a bar, where shown).

N#Cc1cccc(-c2ccc([C@H]3[C@@H](CO)N4CCCCN(C(=O)Cc5cccnc5)C[C@H]34)cc2)c1	none (no result: AHR act, Wnt act, MITF TRPM1 HTS, GAA850 FXN act)
COc1cccc(-c2ccc3n(c2=O)C[C@H]2[C@H](CO)[C@@H](C(=O)O)[C@@H]3N2Cc2ccccc2F)c1	none (no result: AHR act, Wnt act, MITF TRPM1 HTS, GAA850 FXN act)
O=C(O)[C@@H]1[C@@H](CO)[C@@H]2Cn3c(ccc(C4=CCCCC4)c3=O)[C@H]1N2C(=O)Cc1ccccn1	none (no result: AHR act, Wnt act, MITF TRPM1 HTS, GAA850 FXN act)
C/C1=C\[C@@H](C)C/C=C/[C@H]2[C@@H]3O[C@]3(C)[C@@H](C)[C@H]3[C@H](Cc4c[nH]c5ccccc45)NC(=O)[C@]32C(=O)/C=C/C(=O)[C@@H]1O	GAA850 FXN act 8.8 (no result: Wnt act, MITF TRPM1 HTS) | GAA30 counter inactive | GAA850 confirm 46
CCCCCn1c(=O)c(C(=O)Nc2ccccc2Cl)c(O)c2ccccc21	esBAF inh 100 (no result: MITF TRPM1 HTS) | Ring1 derepress inactive | Fgf4 repress inactive | Bmi1 derepress inactive | A549 tox SP inactive | HepG2 tox SP inactive | HEK293 cytotox SP inactive
COC(=O)[C@H]1[C@H](CO)[C@H]2Cn3c(ccc(/C=C/c4ccccc4)c3=O)[C@@H]1N2C(=O)C1CCC1	none (no result: AHR act, Wnt act, MITF TRPM1 HTS, GAA850 FXN act)
O=C(Cc1cccnc1)N1CCCCN2[C@H](CO)[C@@H](c3ccc(C#CC4CCCC4)cc3)[C@H]2C1	none (no result: AHR act, Wnt act, MITF TRPM1 HTS, GAA850 FXN act)
COC(=O)[C@H]1[C@H](CO)[C@H]2Cn3c(cccc3=O)[C@@H]1N2Cc1nccs1	none (no result: AHR act, Wnt act, MITF TRPM1 HTS, GAA850 FXN act)
COc1cc2nc(CN3CC=C(c4ccccc4)CC3)[nH]c(=O)c2cc1OC	GAA850 FXN act 22 | GAA30 counter 77 | GAA850 confirm 61
CCN(C)C(C)Cc1cccc(C(F)(F)F)c1 (stereo unspecified)	none (no result: AHR act, MITF TRPM1 HTS, GAA850 FXN act, esBAF inh)
OC12ONC(c3ccccn3)C1N1CCC2CC1 (stereo unspecified)	GAA850 FXN act 18 | GAA30 counter 34 | GAA850 confirm 16
CN(C)[C@@H]1C(=O)C(C(N)=O)=C(O)[C@@]2(O)C(=O)C3=C(O)c4c(O)ccc(Cl)c4[C@@](C)(O)[C@H]3C[C@@H]12	GAA850 FXN act 13 (no result: MITF TRPM1 HTS) | GAA30 counter 41 | GAA850 confirm 15
CCN[C@@H](C)Cc1cccc(C(F)(F)F)c1	GAA850 FXN act 14 | GAA30 counter inactive | GAA850 confirm inactive
Cc1[nH]c2ccc(OC(F)(F)F)cc2c1CCNCc1ccc(Cl)cc1	GAA850 FXN act 13 (no result: AHR act) | GAA30 counter inactive | GAA850 confirm 8.9
Nc1cc(Cl)c2nonc2c1[N+](=O)[O-]	GAA850 FXN act 43 (no result: esBAF inh) | GAA30 counter inactive | GAA850 confirm 86
COc1cc(C)c(CN2CC=C(c3ccc(F)cc3)CC2)cc1C	none
COC(=O)[C@H]1[C@H](CO)[C@H]2Cn3c(ccc(C4=CCCCC4)c3=O)[C@@H]1N2Cc1cccnc1	none (no result: AHR act, Wnt act, MITF TRPM1 HTS, GAA850 FXN act)
CC(=NNC(=S)N1CC2CCC(CC2)C1)c1nccs1	GAA850 FXN act 12 (no result: AHR act, esBAF inh) | GAA30 counter inactive | GAA850 confirm inactive
Cc1ccc(-c2nc3ccc(Cl)cc3n2OC(=O)N(C)C)cc1	GAA850 FXN act 7.7 (no result: Wnt act, esBAF inh) | GAA30 counter 109 | GAA850 confirm 41
Cc1[nH]c2ccc(OC(F)(F)F)cc2c1CCNCc1cccc([N+](=O)[O-])c1	none
